# Assay results reported in the supplement of paper PMC10849652.
# About 7,900 targets were measured; listed, in parts, are those with a hit and a random draw of the rest. About 0.6% of all pairs of compound and target were hits. Unmarked numbers belong to inactive results.
# Tests used:
# Experiment in all cases: log2 fold change, soluble protein after heating vs DMSO (PISA); higher = thermal stabilisation; K562 cells, 10 uM, 30 min; active = over 0.2 and 3.5 SD of the protein, either way, in both replicates (recomputed)
# [1] = compound: CC[C@@H]1C(=O)N(C)c2cnc(Nc3ccc(C(=O)NC4CCN(C)CC4)cc3OC)nc2N1C1CCCC1
# Summary of the method: (§1)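 Soluble protein was quantified by TMTpro 16plex LC-MS/MS after channel sums were equalised. It was obtained as the supernatant after 21,000xg for 90 min from pooled aliquots of K562 cells (2×10^6 cells/mL, 10 μM compound, 30 min) heated for 3 min across 48°C-58°C and extracted in PBS with 0.5% NP-40 at 4°C. Thermal stability values are relative to control samples and come from duplicates. They are given as log2 fold changes.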
# volasertib = compound: CC[C@@H]1C(=O)N(C)c2cnc(Nc3ccc(C(=O)N[C@H]4CC[C@H](N5CCN(CC6CC6)CC5)CC4)cc3OC)nc2N1C(C)C [volasertib]
# Summary of the method: as §1
# [2] = compound: CC[C@H](C)N1C=C(C2=C(C=C(C=C21)C3=CN=C(C=C3)N4CCNCC4)C(=O)NCC5=C(C=C(NC5=O)C)C)C
# Summary of the method: as §1
# epoxomicin = compound: CC[C@H](C)[C@@H](C(=O)N[C@@H]([C@@H](C)O)C(=O)N[C@@H](CC(C)C)C(=O)[C@]1(CO1)C)NC(=O)[C@H]([C@@H](C)CC)N(C)C(=O)C [epoxomicin]
# Summary of the method: as §1
# [3] = compound: CCn1c(C(=O)N(C2CC2)C2CC2)cc2c3c(ncn3C)c(Nc3cc(C)n(C)n3)nc21
# Summary of the method: as §1
# [4] = compound: CCn1cc(-c2ccnc3[nH]c(-c4cccc(CN(C)C)c4)cc23)c(-c2ccc(NC(=O)N(C)C)cc2)n1
# Summary of the method: as §1
# [5] = compound: CN(C)CC(=O)Nc1ccc2[nH]c(=O)c3ccccc3c2c1
# Summary of the method: as §1
# rosiglitazone = compound: CN(CCOC1=CC=C(C=C1)C[C@H]2C(=O)NC(=O)S2)C3=CC=CC=N3 (racemic) [rosiglitazone]
# Summary of the method: as §1
# [6] = compound: CN1C2=C(C3=C1C(=O)N(N=C3)CC4=CC(=CC=C4)N)SC(=C2)S(=O)C
# Summary of the method: as §1
# [7] = compound: CN1CCC(CNc2ccc3ncc(-c4cccc(OC(F)(F)F)c4)n3n2)CC1
# Summary of the method: as §1
# saracatinib = compound: CN1CCN(CCOc2cc(OC3CCOCC3)c3c(Nc4c(Cl)ccc5c4OCO5)ncnc3c2)CC1 [saracatinib]
# Summary of the method: as §1
# sotrastaurin = compound: CN1CCN(c2nc(C3=C(c4c[nH]c5ccccc45)C(=O)NC3=O)c3ccccc3n2)CC1 [sotrastaurin]
# Summary of the method: as §1
# alvocidib = compound: CN1CC[C@H](c2c(O)cc(O)c3c(=O)cc(-c4ccccc4Cl)oc23)[C@H](O)C1 [alvocidib]
# Summary of the method: as §1
# Tubastatin A = compound: CN1CCc2c(c3ccccc3n2Cc2ccc(C(=O)NO)cc2)C1 [Tubastatin A]
# Summary of the method: as §1
# [8] = compound: CNC(=O)C1=CC=CC=C1NC2=NC(=NC=C2Cl)NC3=C(C=C(C=C3)N4CCOCC4)OC
# Summary of the method: as §1
# defactinib = compound: CNC(=O)c1ccc(Nc2ncc(C(F)(F)F)c(NCc3nccnc3N(C)S(C)(=O)=O)n2)cc1 [defactinib]
# Summary of the method: as §1
# rucaparib = compound: CNCc1ccc(-c2[nH]c3cc(F)cc4c3c2CCNC4=O)cc1 [rucaparib]
# Summary of the method: as §1
# [9] = compound: CNc1nc(-c2ccc3c(N)n[nH]c3c2)cc(N2C[C@@H](C(=O)NC3CCCCC3)CC[C@H]2C)n1
# Summary of the method: as §1
# encorafenib = compound: COC(=O)N[C@@H](C)CNc1nccc(-c2cn(C(C)C)nc2-c2cc(Cl)cc(NS(C)(=O)=O)c2F)n1 [encorafenib]
# Summary of the method: as §1
# [10] = compound: COC(=O)[C@H](CCSC)NC(=O)C1=C(C=C(C=C1)NC[C@H](CS)N)C2=CC=CC=C2
# Summary of the method: as §1
# Chain of UniProt Q9UHQ4 (Q9UHQ4 whole entry, looked up): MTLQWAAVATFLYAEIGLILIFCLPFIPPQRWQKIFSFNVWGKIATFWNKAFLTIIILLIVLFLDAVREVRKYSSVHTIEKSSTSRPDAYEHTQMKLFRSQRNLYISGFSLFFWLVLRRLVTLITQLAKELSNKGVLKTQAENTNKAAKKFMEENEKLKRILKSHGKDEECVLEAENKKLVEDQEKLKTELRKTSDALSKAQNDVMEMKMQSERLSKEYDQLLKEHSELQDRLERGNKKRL
# Chain of UniProt O95433 (O95433 whole entry, looked up): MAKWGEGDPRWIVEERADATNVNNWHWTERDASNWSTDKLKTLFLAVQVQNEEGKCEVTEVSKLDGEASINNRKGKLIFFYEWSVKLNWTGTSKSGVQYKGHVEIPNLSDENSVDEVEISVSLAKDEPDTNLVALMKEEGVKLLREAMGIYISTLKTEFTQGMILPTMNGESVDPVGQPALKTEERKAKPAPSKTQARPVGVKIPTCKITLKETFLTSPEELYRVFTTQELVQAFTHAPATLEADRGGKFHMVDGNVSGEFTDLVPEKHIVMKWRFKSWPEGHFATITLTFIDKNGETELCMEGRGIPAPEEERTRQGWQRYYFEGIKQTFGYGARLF
# Chain of UniProt Q8N6S5 (Q8N6S5 whole entry, looked up): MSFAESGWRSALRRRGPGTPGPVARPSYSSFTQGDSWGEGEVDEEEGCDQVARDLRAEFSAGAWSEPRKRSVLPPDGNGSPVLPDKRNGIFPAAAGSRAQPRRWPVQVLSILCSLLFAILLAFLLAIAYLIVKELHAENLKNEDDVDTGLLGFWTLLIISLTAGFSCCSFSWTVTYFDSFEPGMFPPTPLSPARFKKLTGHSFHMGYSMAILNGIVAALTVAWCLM
# Chain of UniProt Q9NQ11 (Q9NQ11 whole entry, looked up): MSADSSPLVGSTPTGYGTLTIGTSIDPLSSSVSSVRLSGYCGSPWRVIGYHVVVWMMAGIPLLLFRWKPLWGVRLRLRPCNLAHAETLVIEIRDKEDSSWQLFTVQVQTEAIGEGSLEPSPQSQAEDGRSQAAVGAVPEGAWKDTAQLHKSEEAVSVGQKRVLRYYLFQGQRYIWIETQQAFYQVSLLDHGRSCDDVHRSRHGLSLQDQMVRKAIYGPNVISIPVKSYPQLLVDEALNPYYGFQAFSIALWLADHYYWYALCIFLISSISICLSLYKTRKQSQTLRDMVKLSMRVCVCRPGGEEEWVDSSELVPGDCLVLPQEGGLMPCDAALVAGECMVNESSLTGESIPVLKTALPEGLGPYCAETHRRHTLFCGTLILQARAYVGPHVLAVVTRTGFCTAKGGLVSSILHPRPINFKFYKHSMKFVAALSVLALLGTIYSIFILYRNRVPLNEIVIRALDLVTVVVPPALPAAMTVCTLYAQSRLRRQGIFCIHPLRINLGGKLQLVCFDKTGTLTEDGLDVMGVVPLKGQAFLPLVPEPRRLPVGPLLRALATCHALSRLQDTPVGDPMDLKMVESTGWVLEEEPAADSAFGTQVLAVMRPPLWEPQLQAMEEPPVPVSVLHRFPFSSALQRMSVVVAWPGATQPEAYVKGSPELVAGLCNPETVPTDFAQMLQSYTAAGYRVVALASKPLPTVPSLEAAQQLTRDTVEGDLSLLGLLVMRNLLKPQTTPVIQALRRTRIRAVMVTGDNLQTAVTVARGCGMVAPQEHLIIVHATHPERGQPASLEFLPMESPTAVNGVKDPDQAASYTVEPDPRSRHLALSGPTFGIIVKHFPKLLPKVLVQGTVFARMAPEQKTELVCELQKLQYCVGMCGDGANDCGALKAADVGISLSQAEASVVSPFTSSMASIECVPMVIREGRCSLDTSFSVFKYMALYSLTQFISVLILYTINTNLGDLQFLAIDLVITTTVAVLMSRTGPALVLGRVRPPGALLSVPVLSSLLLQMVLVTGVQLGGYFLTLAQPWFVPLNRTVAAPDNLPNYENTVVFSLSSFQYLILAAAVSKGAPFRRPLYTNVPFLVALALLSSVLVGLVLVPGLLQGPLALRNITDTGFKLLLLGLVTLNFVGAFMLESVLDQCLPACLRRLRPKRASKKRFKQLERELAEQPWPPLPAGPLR
# Chain of UniProt Q8N5I2 (Q8N5I2 whole entry, looked up): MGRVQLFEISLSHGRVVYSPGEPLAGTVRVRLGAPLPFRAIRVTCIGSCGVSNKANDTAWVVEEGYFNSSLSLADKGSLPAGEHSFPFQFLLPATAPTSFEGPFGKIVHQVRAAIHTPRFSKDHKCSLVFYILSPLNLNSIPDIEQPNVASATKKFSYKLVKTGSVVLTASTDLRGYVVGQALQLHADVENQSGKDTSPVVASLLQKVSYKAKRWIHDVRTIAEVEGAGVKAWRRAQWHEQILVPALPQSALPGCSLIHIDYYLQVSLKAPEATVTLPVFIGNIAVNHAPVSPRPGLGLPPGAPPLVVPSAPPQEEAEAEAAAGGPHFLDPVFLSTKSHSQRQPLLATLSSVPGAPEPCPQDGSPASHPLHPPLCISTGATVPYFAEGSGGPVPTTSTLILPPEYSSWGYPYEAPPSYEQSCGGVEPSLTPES
# Chain of UniProt O95573 (O95573 whole entry, looked up): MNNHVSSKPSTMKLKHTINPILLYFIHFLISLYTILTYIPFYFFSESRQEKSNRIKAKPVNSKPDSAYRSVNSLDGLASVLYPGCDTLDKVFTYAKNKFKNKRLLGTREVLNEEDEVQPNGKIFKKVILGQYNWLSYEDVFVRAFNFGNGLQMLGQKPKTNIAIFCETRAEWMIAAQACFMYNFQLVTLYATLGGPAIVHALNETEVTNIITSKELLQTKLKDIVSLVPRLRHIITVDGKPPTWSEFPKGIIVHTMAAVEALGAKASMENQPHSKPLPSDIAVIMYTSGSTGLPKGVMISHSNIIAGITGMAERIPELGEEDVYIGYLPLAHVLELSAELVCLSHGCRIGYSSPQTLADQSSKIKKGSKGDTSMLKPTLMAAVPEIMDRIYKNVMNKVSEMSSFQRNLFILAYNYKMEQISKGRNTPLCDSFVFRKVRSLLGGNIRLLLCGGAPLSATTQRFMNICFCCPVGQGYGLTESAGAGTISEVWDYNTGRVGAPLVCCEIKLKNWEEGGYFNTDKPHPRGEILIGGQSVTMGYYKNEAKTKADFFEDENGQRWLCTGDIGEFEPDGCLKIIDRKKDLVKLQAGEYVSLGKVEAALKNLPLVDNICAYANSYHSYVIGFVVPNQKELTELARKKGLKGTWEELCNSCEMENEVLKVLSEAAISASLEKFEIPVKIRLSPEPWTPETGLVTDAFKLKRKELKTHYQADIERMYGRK
# Chain of UniProt O75882 (O75882 whole entry, looked up): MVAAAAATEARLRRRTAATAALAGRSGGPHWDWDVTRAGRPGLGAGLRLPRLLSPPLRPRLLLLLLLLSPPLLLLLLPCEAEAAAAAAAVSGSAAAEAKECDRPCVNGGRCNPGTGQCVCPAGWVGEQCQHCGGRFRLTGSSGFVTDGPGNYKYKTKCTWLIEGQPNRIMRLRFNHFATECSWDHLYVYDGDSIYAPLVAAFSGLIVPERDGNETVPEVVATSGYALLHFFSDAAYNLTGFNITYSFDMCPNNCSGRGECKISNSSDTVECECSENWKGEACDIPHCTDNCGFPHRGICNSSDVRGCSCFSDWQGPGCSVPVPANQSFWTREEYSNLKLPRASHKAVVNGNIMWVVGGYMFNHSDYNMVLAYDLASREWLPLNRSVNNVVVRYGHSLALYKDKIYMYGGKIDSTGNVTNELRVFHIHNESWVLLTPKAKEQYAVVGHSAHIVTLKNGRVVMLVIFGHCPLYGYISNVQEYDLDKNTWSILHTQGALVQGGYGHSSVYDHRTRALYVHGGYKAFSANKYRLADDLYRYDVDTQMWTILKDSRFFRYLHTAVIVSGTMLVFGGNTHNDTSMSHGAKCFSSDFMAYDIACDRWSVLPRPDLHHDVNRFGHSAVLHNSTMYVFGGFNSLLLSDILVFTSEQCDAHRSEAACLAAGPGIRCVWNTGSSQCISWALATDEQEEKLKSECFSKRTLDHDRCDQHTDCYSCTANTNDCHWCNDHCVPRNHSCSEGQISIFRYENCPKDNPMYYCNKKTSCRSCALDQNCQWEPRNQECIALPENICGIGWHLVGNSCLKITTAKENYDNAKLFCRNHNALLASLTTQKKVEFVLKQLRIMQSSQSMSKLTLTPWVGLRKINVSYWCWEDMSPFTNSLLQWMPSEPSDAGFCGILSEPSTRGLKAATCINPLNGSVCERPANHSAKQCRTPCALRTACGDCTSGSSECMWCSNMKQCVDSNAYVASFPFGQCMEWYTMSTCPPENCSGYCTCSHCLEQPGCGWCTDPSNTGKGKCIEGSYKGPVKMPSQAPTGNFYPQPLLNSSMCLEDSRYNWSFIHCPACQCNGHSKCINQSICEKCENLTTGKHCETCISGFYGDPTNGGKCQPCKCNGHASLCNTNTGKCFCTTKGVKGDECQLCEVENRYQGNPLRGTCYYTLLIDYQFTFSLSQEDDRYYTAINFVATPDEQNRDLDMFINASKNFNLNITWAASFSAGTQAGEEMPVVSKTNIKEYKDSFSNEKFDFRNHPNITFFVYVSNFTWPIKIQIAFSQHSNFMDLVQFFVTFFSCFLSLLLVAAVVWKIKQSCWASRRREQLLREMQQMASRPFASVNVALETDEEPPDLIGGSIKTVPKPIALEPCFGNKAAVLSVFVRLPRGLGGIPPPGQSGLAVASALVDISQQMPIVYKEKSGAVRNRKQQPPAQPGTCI
# Chain of UniProt Q07960 (Q07960 whole entry, looked up): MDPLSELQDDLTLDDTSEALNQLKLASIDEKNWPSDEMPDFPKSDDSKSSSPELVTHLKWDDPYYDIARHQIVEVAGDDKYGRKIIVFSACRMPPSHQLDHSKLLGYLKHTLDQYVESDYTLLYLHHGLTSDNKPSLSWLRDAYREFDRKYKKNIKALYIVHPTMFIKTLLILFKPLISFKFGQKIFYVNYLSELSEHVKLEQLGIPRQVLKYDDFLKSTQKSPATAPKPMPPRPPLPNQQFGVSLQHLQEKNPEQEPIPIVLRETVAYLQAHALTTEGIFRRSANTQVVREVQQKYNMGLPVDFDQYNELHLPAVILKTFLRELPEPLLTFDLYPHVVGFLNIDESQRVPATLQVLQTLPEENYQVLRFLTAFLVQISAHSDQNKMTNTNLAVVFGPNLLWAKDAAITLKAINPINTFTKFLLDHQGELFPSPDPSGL
Target,log2 fold change [1],log2 fold change (volasertib),log2 fold change [2],log2 fold change (epoxomicin),log2 fold change [3],log2 fold change [4],log2 fold change [5],log2 fold change (rosiglitazone),log2 fold change [6],log2 fold change [7],log2 fold change (saracatinib),log2 fold change (sotrastaurin),log2 fold change (alvocidib),log2 fold change (Tubastatin A),log2 fold change [8],log2 fold change (defactinib),log2 fold change (rucaparib),log2 fold change [9],log2 fold change (encorafenib),log2 fold change [10]
ARHGAP1 (UniProt Q07960),0.014,-0.027,0.021,0.013,-0.006,-0.082,-0.007,0.03,-0.014,0.19,-0.015,-0.03,-0.057,0.044,-0.032,-0.046,0.005,-0.019,0.001,-0.014
ACSL3 (UniProt O95573),-0.062,-0.23 (active),0.022,0.048,-0.049,-0.042,0.024,0.642 (active),-0.036,-0.1,0,-0.014,-0.037,-0.022,-0.008,-0.043,-0.002,0.041,0.008,-0.01
ATP13A2 (UniProt Q9NQ11),-0.141,-0.103,-0.074,0.003,0.012,-0.031,-0.002,0.066,0.058,-0.509 (active),0.061,0.036,0.023,0.026,0.015,-0.116,0,0.039,-0.027,0.026
ARRDC1 (UniProt Q8N5I2),-0.063,-0.137,-0.09,-0.057,0.09,0,0.023,-0.072,-0.038,0.027,0.17,-0.026,-0.275,0.004,-0.06,-0.046,0.075,-0.02,-0.01,-0.006
ATRN (UniProt O75882),0.029,-0.094,-0.019,0.063,-0.1,0.004,-0.01,-0.096,0.095,0.121,0.05,-0.047,-0.024,0.012,-0.017,-0.065,0.022,0.12,-0.05,0.045
ARL6IP6 (UniProt Q8N6S5),0.154,-0.007,-0.043,-0.086,-0.074,0.004,0.004,0.005,0.029,0.01,0.192,0.005,-0.082,-0.014,-0.099,-0.053,0.009,0.004,0.015,-0.035
BCAP29 isoform 2 (UniProt Q9UHQ4),0.022,0.085,-0.072,-0.096,0.082,-0.011,-0.008,0.045,-0.044,0.05,0.052,0.104,0.041,-0.052,0.002,0.033,-0.043,-0.016,-0.026,0.018
AHSA1 (UniProt O95433),-0.085,-0.228 (active),0.038,0.023,0,-0.052,0,0.027,-0.06,0.038,0.022,0.014,-0.039,-0.003,0,-0.061,-0.084,0.011,0.02,-0.008
